Experiment [1] can be described thus: qHTS for Inhibitors of the Functional Ribonucleoprotein Complex (vRNP) of Lassa (LASV) Arenavirus: LASV Primary Screen - GLuc reporter signal (AID 1347082; calls by dose curve; tested in HEK293 reporter line; note: % is set by controls: 0 for no effect and ±100 for the full control effect; nearly all actives have a fitted effect of over 60% in size). In general terms: qHTS replaces the single test concentration by a dilution series.
Experiment [2] can be described thus: qHTS for Inhibitors of the Functional Ribonucleoprotein Complex (vRNP) of Lassa (LASV) Arenavirus: Viability assay - alamar blue signal for LASV Primary Screen (AID 1347083; calls by dose curve; tested in HEK293 reporter line; note: nearly all actives have a fitted effect of over 80% in size; note: potency is the fitted concentration of half-maximal effect).
Experiment [3] is described as follows: qHTS for Inhibitors of the Functional Ribonucleoprotein Complex (vRNP) of Lymphocytic Choriomeningitis Arenaviruses (LCMV): Viability assay - alamar blue signal for LCMV Primary Screen (AID 1347085; calls by dose curve; tested in HEK293 reporter line; note: % is set by controls: 0 for no effect and ±100 for the full control effect; nearly all actives have a fitted effect of over 80% in size).
Experiment [4] deals with Nucleoprotein (Lymphocytic choriomeningitis virus (strain Armstrong)) (UniProt P09992). The experiment is described as follows: qHTS for Inhibitors of the Functional Ribonucleoprotein Complex (vRNP) of Lymphocytic Choriomeningitis Arenaviruses (LCMV): LCMV Primary Screen - GLuc reporter signal (AID 1347086). Note: % is set by controls: 0 for no effect and ±100 for the full control effect; nearly all actives have a fitted effect of over 70% in size.
Chain of Nucleoprotein (Lymphocytic choriomeningitis virus (strain Armstrong)) (P09992 whole entry, looked up): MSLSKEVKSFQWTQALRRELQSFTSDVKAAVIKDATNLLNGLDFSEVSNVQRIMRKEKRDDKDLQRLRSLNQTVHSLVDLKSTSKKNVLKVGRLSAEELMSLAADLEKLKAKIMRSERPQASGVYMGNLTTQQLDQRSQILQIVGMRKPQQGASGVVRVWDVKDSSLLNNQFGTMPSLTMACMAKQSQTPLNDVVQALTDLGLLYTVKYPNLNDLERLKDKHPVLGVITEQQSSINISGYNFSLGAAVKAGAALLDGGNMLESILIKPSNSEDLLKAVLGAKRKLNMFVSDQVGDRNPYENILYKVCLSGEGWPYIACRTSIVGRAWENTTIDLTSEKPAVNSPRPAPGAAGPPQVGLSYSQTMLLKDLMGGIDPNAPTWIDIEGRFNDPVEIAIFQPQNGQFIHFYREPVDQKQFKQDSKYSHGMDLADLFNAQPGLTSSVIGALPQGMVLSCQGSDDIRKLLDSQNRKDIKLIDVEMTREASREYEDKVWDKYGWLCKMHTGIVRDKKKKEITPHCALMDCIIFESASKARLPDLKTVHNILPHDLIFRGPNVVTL
Experiment [5] is described as follows: Cytotoxicity counterscreen for inhibitors of SARS-CoV-2 cell entry (AID 1645845). Note: nearly all actives have a fitted effect of over 50% in size. In short, it runs like this: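 48 h compound treatment (after 1 h preincubation), HEK293-ACE2 cells, 37 C/5% CO2; ATP luminescence endpoint; normalized to cell wells and media blanks.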
For orientation: The purpose of a counterscreen is to sort out artefacts and off-target activity.

Experiment [6] is described as follows: Primary qHTS to identify inhibitors of SARS-CoV-2 cell entry (AID 1645846). Note: nearly all actives have a fitted effect of over 45% in size. Particulars: activity change, negative = inhibition: at 57.1 µM (top of the series) unless noted. In short, it runs like this:
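Using luciferase-reporting pseudoviruses carrying Wuhan-Hu-1 spike, the screen tracks entry into stably ACE2-expressing cells over 48 hr. Activity is expressed relative to spike particles versus particles lacking any fusion protein.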

Experiment [7] relates to CRL-7250. Nature of the experiment: qHTS assay to identify novel small-molecules to repurpose for Merkel cell carcinoma treatment (AID 1296009; active = well fitted curve in the direction sought with a large enough effect; an effect the other way counts as inactive or inconclusive; note: nearly all actives have a fitted effect of over 60% in size). Particulars: MCC and control cell lines, CellTiter-Glo viability, 72 h; series mostly up to 92 µM. Put shortly:
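72 hr, 37 degree celsius; NPC 8-pt / MIPE 11-pt dose response; compound pinned in DMSO; CellTiter-Glo, 10 min RT, luminescence; normalized to no-cell and DMSO controls.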

The target in experiment [8] is ATP-dependent 6-phosphofructokinase (Trypanosoma brucei brucei) (UniProt O15648). Nature of the experiment: qHTS Validation Assay to Find Inhibitors of T. brucei phosphofructokinase (AID 485368; active = well fitted curve in the direction sought with a large enough effect; an effect the other way counts as inactive or inconclusive). Particulars: T. brucei PFK enzyme assay, qHTS 7-point titration; at 57.5 µM (top of the series). Put shortly: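 Activity was read as ADP production by luminescence (ADP-Glo) after 45 min at room temperature. The enzyme was 1.25nM PFK in 0.1M TEA pH 8.0 with 0.5 mM F6P, 0.1mM ATP and 5 mM MgCl2. Compounds were titrated up to 57 uM and % activity normalized to no-enzyme and full-enzyme controls.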
Chain of ATP-dependent 6-phosphofructokinase (Trypanosoma brucei brucei) (O15648 whole entry, looked up): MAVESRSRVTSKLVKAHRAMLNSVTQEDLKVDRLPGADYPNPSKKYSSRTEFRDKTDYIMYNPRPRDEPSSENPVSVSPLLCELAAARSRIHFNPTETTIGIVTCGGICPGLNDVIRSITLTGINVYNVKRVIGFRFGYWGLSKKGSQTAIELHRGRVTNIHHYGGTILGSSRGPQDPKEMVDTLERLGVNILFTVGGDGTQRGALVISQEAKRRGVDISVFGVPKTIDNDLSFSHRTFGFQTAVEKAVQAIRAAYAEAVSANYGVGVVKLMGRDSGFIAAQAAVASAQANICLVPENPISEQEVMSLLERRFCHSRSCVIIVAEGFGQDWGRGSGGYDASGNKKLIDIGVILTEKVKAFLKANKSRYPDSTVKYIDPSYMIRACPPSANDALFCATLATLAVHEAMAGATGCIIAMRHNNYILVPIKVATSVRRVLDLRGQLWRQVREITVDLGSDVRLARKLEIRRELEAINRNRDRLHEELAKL

Experiment [9] in a line: Inducers of the Endoplasmic Reticulum Stress Response (ERSR) in human glioma: Validation (AID 504836; active = well fitted curve in the direction sought with a large enough effect; an effect the other way counts as inactive or inconclusive; note: 0% is about no effect). In short, it runs like this:
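ERSR induction read as luciferase luminescence (Bright-Glo, 10 min at room temperature) in stably transfected human U87-MG glioma cells exposed to compounds for 16 h, using GRP78 as sensor.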

The target of experiment [10] is Ubiquitin carboxyl-terminal hydrolase 1 (Homo sapiens) (UniProt O94782). The experiment is described as follows: Inhibitors of USP1/UAF1: Pilot qHTS (AID 504865; active = well fitted curve in the direction sought with a large enough effect; an effect the other way counts as inactive or inconclusive;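 note: rhodamine fluorescence freed from ubiquitin-rhodamine substrate followed over time; top concentration of the series differs between compounds; % is set by controls: 0 for no effect and ±100 for the full control effect; nearly all actives have a fitted effect of over 35% in size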). Put shortly: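 Enzyme-free wells gave the negative control, while test wells held 1nM USP1/UAF1 preincubated with compound for 15 min at room temperature. Ub-Rho at 150nM final started the reaction, and fluorescence at 480/540 nm was recorded kinetically.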
Chain of Ubiquitin carboxyl-terminal hydrolase 1 (Homo sapiens) (O94782 whole entry, looked up): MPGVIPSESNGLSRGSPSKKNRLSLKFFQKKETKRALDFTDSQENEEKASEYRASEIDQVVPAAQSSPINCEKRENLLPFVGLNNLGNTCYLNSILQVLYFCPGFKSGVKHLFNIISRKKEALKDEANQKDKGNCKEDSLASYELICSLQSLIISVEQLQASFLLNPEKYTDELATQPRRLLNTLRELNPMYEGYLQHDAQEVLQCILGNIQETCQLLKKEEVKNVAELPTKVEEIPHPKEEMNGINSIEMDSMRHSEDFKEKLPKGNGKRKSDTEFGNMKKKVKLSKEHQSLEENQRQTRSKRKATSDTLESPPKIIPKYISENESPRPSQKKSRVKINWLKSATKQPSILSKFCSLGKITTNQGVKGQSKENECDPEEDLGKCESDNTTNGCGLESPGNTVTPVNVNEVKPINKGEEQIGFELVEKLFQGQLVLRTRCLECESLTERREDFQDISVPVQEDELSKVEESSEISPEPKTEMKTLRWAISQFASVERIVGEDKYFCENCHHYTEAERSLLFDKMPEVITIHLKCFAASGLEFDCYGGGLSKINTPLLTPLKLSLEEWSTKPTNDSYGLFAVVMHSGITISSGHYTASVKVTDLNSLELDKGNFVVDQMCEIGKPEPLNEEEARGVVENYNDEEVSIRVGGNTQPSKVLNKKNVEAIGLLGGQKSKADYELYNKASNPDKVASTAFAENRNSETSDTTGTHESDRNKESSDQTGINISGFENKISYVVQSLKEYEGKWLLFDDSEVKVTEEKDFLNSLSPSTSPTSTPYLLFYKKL

A short description of experiment [11]: S16 Schwann cell PMP22 intronic element beta-lactamase assay (AID 624044).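 Note: 0% = DMSO and -100% = potassium clavulanate positive control; nearly all actives have a fitted effect of over 15% in size.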 Put shortly:
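Rat S16 Schwann cells with beta-Lac driven by a PMP22 intronic element, compound-treated 24 h at 37 °C. LiveBLAzer FRET B/G read: 460 nm normalized to potassium clavulanate vs DMSO; 535 nm FRET as viability; concentration-effect curves classified.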

Experiment [12] in a line: HTS Assay for Allosteric Antagonists of the Human D2 Dopamine Receptor: Hit Validation in HTRF (AID 624455; active = well fitted curve in the direction sought with a large enough effect; an effect the other way counts as inactive or inconclusive;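 note: stable D1 dopamine receptor cell line scored for blocking the D1 response; % is set by controls: 0 for no effect and ±100 for the full control effect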). Put shortly: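 First, antagonism was screened by calcium flux in a force-coupled, inducible Hek293 Trex D2 line challenged with EC80 dopamine. Hits then went into an HTRF assay in cells stably expressing D1, testing inhibition of the D1 response.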
For orientation: Time-resolved FRET reads energy transfer from a long-lived donor to a nearby acceptor.

The target in experiment [13] is Arylsulfatase A (Homo sapiens) (UniProt P15289). Nature of the experiment: qHTS screen for enhancers of Arylsulfatase A (ASA1): LOPAC Validation Assay (AID 720538; active = well fitted curve in the direction sought with a large enough effect; an effect the other way counts as inactive or inconclusive; note: 0% is about no effect). Put shortly: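 Cell-based enhancement test: residual ASA activity in SV40-transformed I179S patient fibroblasts is measured by pNCS turnover (0.5mM final, 14h, room temperature) following 48h compound incubation; higher fluorescence indicates activation.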
Chain of Arylsulfatase A (Homo sapiens) (P15289 whole entry, looked up): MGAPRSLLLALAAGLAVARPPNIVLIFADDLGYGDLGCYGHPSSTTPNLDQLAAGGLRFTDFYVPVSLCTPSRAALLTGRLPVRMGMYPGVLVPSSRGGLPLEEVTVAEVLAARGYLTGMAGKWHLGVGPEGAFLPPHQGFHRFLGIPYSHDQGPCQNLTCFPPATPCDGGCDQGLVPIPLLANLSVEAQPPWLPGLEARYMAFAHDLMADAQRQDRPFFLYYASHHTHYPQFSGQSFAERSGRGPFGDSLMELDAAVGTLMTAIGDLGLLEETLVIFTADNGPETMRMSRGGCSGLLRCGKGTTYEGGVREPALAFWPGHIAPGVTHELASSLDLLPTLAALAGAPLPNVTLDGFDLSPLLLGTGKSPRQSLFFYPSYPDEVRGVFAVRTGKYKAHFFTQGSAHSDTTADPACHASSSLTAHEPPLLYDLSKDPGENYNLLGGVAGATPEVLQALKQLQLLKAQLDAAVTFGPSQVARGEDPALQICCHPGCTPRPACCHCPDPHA

Experiment [14] in a line: Validation screen for inhibitors of Lassa infection (AID 463096). Note: % is set by controls: 0 for no effect and ±100 for the full control effect.
The target of experiment [15] is Bile acid receptor (Homo sapiens) (UniProt Q96RI1). Nature of the experiment: qHTS assay for small molecule agonists of farnesoid X receptor signaling (AID 588527).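 Note: 0% = vehicle basal and 100% = reference agonist.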 Particulars: HEK293T FXR-UAS-bla, beta-lactamase ratio, 16 h; activation: stronger effect = higher value. Put shortly: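 FXR-UAS-bla HEK293T cells (10% dialyzed FBS) preincubated 5-7 h at 37 C, then compounds at up to 92 uM for 16 h at 37 C. CCF4 beta-lactamase read-out after 2 h RT. Normalized to chenodeoxycholic acid (100 uM) and DMSO; Hill fit gave EC50 and efficacy.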
Chain of Bile acid receptor (Homo sapiens) (Q96RI1 whole entry, looked up): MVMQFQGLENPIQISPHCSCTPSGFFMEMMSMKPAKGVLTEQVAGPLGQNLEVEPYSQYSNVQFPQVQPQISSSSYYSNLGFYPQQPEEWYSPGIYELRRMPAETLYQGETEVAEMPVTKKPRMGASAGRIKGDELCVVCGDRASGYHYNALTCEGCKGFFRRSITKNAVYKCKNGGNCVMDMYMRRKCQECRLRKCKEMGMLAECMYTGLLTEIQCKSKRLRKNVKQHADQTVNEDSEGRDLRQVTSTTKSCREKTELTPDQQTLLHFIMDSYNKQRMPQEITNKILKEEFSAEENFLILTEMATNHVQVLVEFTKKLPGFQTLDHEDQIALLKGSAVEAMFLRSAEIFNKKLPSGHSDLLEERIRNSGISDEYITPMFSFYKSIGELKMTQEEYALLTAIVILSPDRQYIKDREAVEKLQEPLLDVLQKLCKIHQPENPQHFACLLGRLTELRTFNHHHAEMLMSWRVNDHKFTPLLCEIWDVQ

The nature of experiment [16]: qHTS profiling of the MIPE4 collection as inhibitors of Plasmodium falciparum (3D7) proliferation (AID 743344; call rule not given here;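 note: scaled between DMSO vehicle wells and 0.29 µM artemisinin as full inhibition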). Particulars: P. falciparum 3D7 in erythrocytes, SYBR Green DNA fluorescence, 72 h; at 28.5 µM (top of the series) unless noted. Put shortly: (§1)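 Erythrocytes infected with P. falciparum (0.3% parasitemia, 2.5% hematocrit) incubated with compounds 72 h at 37 C, 5% CO2. Lysis with saponin/Triton buffer containing SYBR Green I, overnight at room temperature in the dark; DNA fluorescence (485/535 nm) normalised to 0.29 uM artemisinin and DMSO.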

Experiment [17] is described as follows: qHTS profiling of the MIPE4 collection as inhibitors of Plasmodium falciparum (DD2) proliferation (Rep 2) (AID 743346; call rule not given here). Particulars: P. falciparum Dd2 in erythrocytes, SYBR Green DNA, 72 h; at 28.5 µM (top of the series) unless noted. Put shortly:
as §1

Experiment [18] is described as follows: qHTS profiling of the MIPE4 collection as inhibitors of Plasmodium falciparum (HB3) proliferation (AID 743347; call rule not given here;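 note: plate controls were DMSO vehicle wells for no effect and artemisinin wells for full effect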). The settings on record: P. falciparum HB3 in erythrocytes, SYBR Green DNA, 72 h; at 28.5 µM (top of the series) unless noted. Put shortly:
as §1

A short description of experiment [19]: KB-8-5-11 P-gp reporter qHTS against the NCATS DSHEA and TCM libraries (AID 1919977; active = well fitted curve in the direction sought with a large enough effect; an effect the other way counts as inactive or inconclusive; note: 0% is about no effect). In short, it runs like this: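 Viability of drug-resistant KB-8-5-11 cells is measured by CellTiter-Glo luminescence following roughly 72 h treatment at 37C. Substances were titrated, with bortezomib as intraplate control.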
Experiment [20] in a line: qHTS profiling of the MIPE4 collection as inhibitors of Plasmodium falciparum (DD2) proliferation (AID 743345; call rule not given here). Particulars: P. falciparum Dd2 in erythrocytes, SYBR Green DNA, 72 h; at 28.5 µM (top of the series) unless noted. Put shortly:
as §1

The target in experiment [21] is Peroxisome proliferator-activated receptor delta (Homo sapiens) (UniProt Q03181). Nature of the experiment: qHTS assay for small molecule agonists of peroxisome proliferator-activated receptor delta signaling (AID 588534).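 Note: 0% = DMSO basal wells and 100% = positive control agonist at 10 µM.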 In short, it runs like this: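 Fluorescence from CCF4 substrate cleavage by beta-lactamase reporter, read 2 hrs at RT, measured agonist activity. Compounds were tested with 18 hrs exposure at 37 C. Concentration-response data fitted to Hill equation.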
Chain of Peroxisome proliferator-activated receptor delta (Homo sapiens) (Q03181 whole entry, looked up): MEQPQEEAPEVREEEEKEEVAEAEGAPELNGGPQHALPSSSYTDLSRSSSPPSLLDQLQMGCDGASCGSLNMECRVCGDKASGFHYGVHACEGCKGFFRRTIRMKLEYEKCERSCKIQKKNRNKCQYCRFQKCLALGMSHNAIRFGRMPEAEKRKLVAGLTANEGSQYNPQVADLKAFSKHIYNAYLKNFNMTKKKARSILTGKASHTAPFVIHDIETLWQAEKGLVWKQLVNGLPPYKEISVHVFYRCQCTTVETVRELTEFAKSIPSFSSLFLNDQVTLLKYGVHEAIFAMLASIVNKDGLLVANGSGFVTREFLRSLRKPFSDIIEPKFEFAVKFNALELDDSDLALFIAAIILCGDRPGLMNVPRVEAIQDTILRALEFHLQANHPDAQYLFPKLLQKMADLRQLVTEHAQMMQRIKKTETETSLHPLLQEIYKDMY

Inconclusive results are not listed. Activity calls are given as the source filed them. Unless noted, calls come from the whole dose curve.

On to `O=C(c1cncc(Br)c1)N1CCC(N2CCCC2)CC1`, for which the Potency entry in [1], in experiment [2], in experiment [3], in experiment [4], in experiment [5] and in [6] was “inactive” in each case. In addition, in experiment [7], the Potency entry was “inactive”.

In the case of `COc1cc2c(cc1OC)C1CC(=O)C(CC(C)C)CN1CC2` (centres undefined), the molecule was called inactive in experiment [8], in experiment [9] and in [12]. The Potency result in experiment [10], in experiment [11], in experiment [13], in [1], in experiment [2] and in experiment [3] was “inactive” throughout. The Potency entry in experiment [4], in [5] and in experiment [7] was “inactive” throughout. The activity change, negative = inhibition in experiment [6] is -3.6%.

As for `CCN1CCCC1CNC(=O)c1cc(S(N)(=O)=O)ccc1OC` (centres undefined), the Potency entry in experiment [14], in [1], in experiment [2], in experiment [3], in experiment [4] and in experiment [7] was “inactive” each time.

`O=C(O)CCCc1c[nH]c2ccccc12`: the activation in [15] was -2.14% (inactive). Moreover, the Potency entry in [1], in experiment [2], in experiment [3], in experiment [4], in experiment [5] and in [7] was “inactive” each time.

In the case of `COC1CCC(C(=O)c2ccc3nc4c(cc3c2)CCCO4)CC1` (centres undefined), the Potency result in [1], in experiment [2], in [3], in [4], in experiment [6] and in experiment [7] was “inactive” in each case.

Regarding `O=C(Nc1nc2ccccc2n1CCN1CCOCC1)c1cccc([N+](=O)[O-])c1`, in [9], the molecule was called inactive. Also, the Potency entry in experiment [1], in [2], in experiment [3], in experiment [4], in experiment [5] and in experiment [7] was “inactive” throughout. The activity change, negative = inhibition in [6] was -0.348%.

In [16], `C[C@@H]1C(=O)O[C@H]2CC34[C@H]5C[C@@H](C(C)(C)C)C36[C@H](OC(=O)[C@@H]6O)O[C@@]4(C(=O)O5)[C@]21O` (some centres undefined) displayed a parasite growth, % of DMSO control of 77.1%. For the same molecule, the parasite growth, % of control (lower = inhibition) in experiment [17] was determined as 91.1%. The molecule further displayed a growth, % of control in experiment [18] of 102%. Also, the Potency result in experiment [1], in [2], in [3], in experiment [4], in experiment [5] and in [6] was “inactive” each time. For the same molecule, the Potency entry in experiment [7] was “inactive”.

As for `COc1ccc(-c2coc3cc(O)ccc3c2=O)cc1`, the Potency entry in [1], in experiment [2], in [3], in experiment [4] and in experiment [7] was “inactive” in each case. Besides, the result in experiment [19] was inactive.

`Nc1ncnc2c1ncn2[C@@H]1O[C@@H](CO)[C@H](O)[C@H]1O`: the Potency result in [1], in experiment [2], in [4] and in [7] was “inactive” in each case.

For the molecule `C[C@@H]1[C@H](C)CC[C@]2(C(=O)O)CC[C@]3(C)C(=CC[C@@H]4[C@@]5(C)CC[C@H](O)C(C)(C)[C@H]5CC[C@]43C)[C@@H]12`, the Potency entry in [1], in experiment [4] and in experiment [7] was “inactive” in each case. In addition, the Potency in experiment [2] was 35.2 µM (active).

`CC(=O)N1CCN(c2ccc(OCc3nn(C)c(C)c3-c3cccc4c(CCCOc5cccc6ccccc56)c(C(=O)O)n(Cc5cccnc5)c34)cc2)CC1`: the Potency entry in experiment [1], in experiment [2], in [4] and in experiment [7] was “inactive” each time.

`O=C(O)C(=O)Nc1cccc(C2=NN=N[N]2)c1` returned a parasite growth, % of DMSO control in experiment [16] of 82.2%. In addition, in experiment [20], the parasite growth remaining, % of DMSO control (lower = more inhibition) was 99.9%. For the same molecule, the parasite growth, % of control (lower = inhibition) in experiment [17] was determined as 136%. The molecule also returned a growth, % of control in [18] of 97.2%. The Potency result in [1], in experiment [2], in experiment [3], in [4] and in [7] was “inactive” throughout.

For the molecule `CCC[C@@H](NC(=O)[C@@H]1[C@H]2CCC[C@@H]2CN1C(=O)[C@@H](NC(=O)[C@@H](NC(=O)c1cnccn1)C1CCCCC1)C(C)(C)C)C(=O)C(=O)NC1CC1`, the Potency entry in [1], in experiment [2], in experiment [4] and in [7] was “inactive” in each case.

For `Cc1cc(O)c2c(c1)C(=O)c1cccc(O)c1C2=O`, the Potency result in experiment [21], in [1], in experiment [2], in experiment [3], in experiment [4] and in experiment [5] was “inactive” in each case. In experiment [7], the Potency entry was “inactive”. For the same molecule, the activity change, negative = inhibition in experiment [6] is -17%.

On to `O=C(/C=C/C=C/c1ccc2c(c1)OCO2)N1CCCCC1`, for which the Potency entry in experiment [21], in [1], in experiment [2], in experiment [3], in experiment [4] and in [5] was “inactive” throughout. For the same molecule, the Potency result in experiment [7] was “inactive”. For the same molecule, the activity change, negative = inhibition in experiment [6] is -9.28%.

These data come from PubChem BioAssay (NCATS).
